In all, about 340,000 compounds went through this assay and about 8,500 (2.5%) were called active.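 The calls were made as follows: active = melting temperature shift of at least 10% of the positive control shift, at one fixed dose; inactive = the rest.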 What follows is part of a selection rich in actives, with near analogues and random picks from the rest.

For this assay, the system named is Glutamate receptor ionotropic, NMDA 3A (GRIN3A) ligand-binding domain. The assay is described as follows: NR3A LBD thermal stabilization by compounds – biophysical, differential scanning fluorimetry, uHTS, primary screen (AID 1259313). The conditions noted are these: at 25 µM, active compounds read high, 0% = protein alone, 100% = glycine-bound protein.
With `Cc1cc([N+](=O)[O-])ccc1NS(=O)(=O)c1ccccc1`, the Tm shift relative to glycine control is -13.4% (inactive).
As to `CCc1cccc(NC(=O)CCNS(=O)(=O)c2cccc3nonc23)c1`, the Tm shift relative to glycine control is -1.5% (inactive).
Under `O=[N+]([O-])c1cc(C(F)(F)F)ccc1NCCc1ccncc1` stands 0.61% (inactive); under `NC(=O)Cn1cc(/C=N\NS(=O)(=O)c2ccccc2)c2ccccc21`, -34.7% (inactive); under `O=C(NCCc1c[nH]c2ccc(Cl)cc12)c1ccc([N+](=O)[O-])cc1`, 17.5% (active).
In the case of `Cc1ccc(N=C2NC(=O)/C(=C/C=C/c3ccco3)S2)cc1C`, the Tm shift relative to glycine control was 9.42% (inactive).
Under `C/C(=N\Nc1ccccc1)c1cccs1` stands 1.45% (inactive).
On to `CCc1ccc(NC(=O)N2CCc3ccccc3C2)cc1`, for which the Tm shift relative to glycine control is -0.69% (inactive).
Turning to `COc1ccc(C)cc1N(C(=O)Cn1nnc(-c2ccc(C)o2)n1)C(C(=O)NC1CCCC1)c1ccncc1` (configuration not stated), the Tm shift relative to glycine control was 0.19% (inactive).
As for `O=C(Oc1ccc(-c2nnco2)cc1)c1ccc(F)c(S(=O)(=O)N2CCOCC2)c1`, the Tm shift relative to glycine control is 0.78% (inactive).
The result for `NS(=O)(=O)c1ccc(NC(=O)COC(=O)CCc2c[nH]c3ccccc23)cc1` reads -3.19% (inactive).
The result for `Cc1ccc(NC(=O)c2cccs2)cc1S(=O)(=O)N(C)C` reads -5.63% (inactive); that for `CN(C)/C=C(/C(=O)c1ccccc1)S(=O)(=O)c1ccc(Cl)cc1`, -1.01% (inactive).
For `COc1ccc(/C=C/C(=O)OCC(=O)Nc2cccc(Oc3ccccc3)c2)c(OC)c1`, the Tm shift relative to glycine control is 1.79% (inactive).
With `Cc1ccc2c(c1)N(CC(=O)N(Cc1ccccn1)Cc1ccco1)C(=O)C(C(C)C)O2` (configuration not stated), the Tm shift relative to glycine control is 0.17% (inactive).
The result for `O=C(CCS(=O)(=O)c1ccc(Br)cc1)NCCc1ccc(Cl)cc1` reads 0.18% (inactive); that for `COc1cc(NC(=O)c2cncc(-c3ccc(C#N)cc3)c2)cc(C(=O)Nc2cccc(C(F)(F)F)c2)c1`, -1.27% (inactive); that for `COc1ccc(C(=O)Oc2cc(/C=N/NS(=O)(=O)c3ccc(C)cc3)ccc2OC)cc1`, 14.3% (active).
Under `COc1ccc(/C=C/C(=O)OCC(=O)N2CCN(S(=O)(=O)c3ccc(C)cc3C)CC2)cc1OC` stands 2.82% (inactive).
Under `Nc1nc(SCc2ccc([N+](=O)[O-])cc2)c2ncn(C3OC(CO)C(O)C3O)c2n1` (configuration not stated) stands 1.21% (inactive).
Turning to `Cc1cccc(NC(=O)CCN2CC(C)CC(C)C2)c1` (configuration not stated), the Tm shift relative to glycine control is -0.71% (inactive).
Under `CN(C)CCCn1c(=O)n(Cc2ccccc2)c(=O)c2c3c(sc21)CCCCC3` stands -3.1% (inactive); under `O=C(O)c1ccc2c(c1)C(=O)N(NC(=O)c1ccc(O)cc1)C2=O`, 0.18% (inactive).
Under `O=C1OCCN1C(=O)[C@H]1[C@H](c2ccccc2)C(c2ccc(F)cc2)=NN1c1ccccc1` stands -6.51% (inactive); under `O=C1OCCN1C(=O)[C@H]1[C@H](c2ccc(Cl)cc2)C(c2cccc(Cl)c2)=NN1c1ccc(Br)cc1`, 18.1% (active).
The result for `O=C(COc1cccc(-n2cnnn2)c1)NCCC1=CCCCC1` reads -4.1% (inactive); that for `CCCC(C)n1[nH]c(=O)c2c(C)cc(C)nc21` (configuration not stated), -2.91% (inactive); that for `COc1ccc(C)cc1S(=O)(=O)N(CC(=O)Nc1cccc([N+](=O)[O-])c1)c1ccc(C)cc1`, 17.5% (active).
Consider `CCn1c(SC)nc(O)c(C(c2ccc(OC)c(O)c2)c2c(O)nc(SC)n(CC)c2=O)c1=O`, for which the Tm shift relative to glycine control is -1.71% (inactive).
The result for `COc1ccc(Br)cc1/C=N/Nc1ccc(Cl)c(C(=O)O)c1` reads -7.4% (inactive); that for `CCCCc1ccc(NC(=O)CN2C(=O)NC(Cc3ccccc3)C2=O)cc1` (configuration not stated), 38.2% (active); that for `CCCN(CC1COc2ccccc2O1)C(=S)Nc1ccc(C)cc1` (configuration not stated), -4.99% (inactive).
The result for `O=C(Nc1ccc2oc(-c3ccc4ccccc4c3)nc2c1)c1cccs1` reads 25.9% (active).
Turning to `COc1ccc([C@H]2CC(=O)C=C(/C=C/c3ccc(Cl)cc3)C2)cc1`, the Tm shift relative to glycine control was 25.2% (active).
Under `Cc1cc(C(=O)OCC(=O)NCc2ccco2)c(C)n1-c1ccccc1` stands -1.04% (inactive); under `COc1cc(/C=N/NC(=O)Nc2ccccc2)ccc1OCCOc1ccccc1C`, -1.19% (inactive).
The result for `O=C(/C=C/c1ccc(Cl)cc1)Nc1ccc(Br)cn1` reads 0.46% (inactive).
The result for `CCC(CC)NC(=O)CSc1nnc(-c2c[nH]c3ccccc23)o1` reads 1.71% (inactive); that for `O=c1oc2ccccc2cc1-c1csc(Nc2ccc(O)cc2)n1`, 12.2% (active).
Regarding `CCC(CC)C(=O)Nc1cccc(C(=O)N2CCCC2)c1`, the Tm shift relative to glycine control is -2.45% (inactive).
Under `O=C(NCCCN1CCOCC1)c1cn(-c2ccccc2)nc1-c1ccc(F)cc1` stands -0.58% (inactive); under `O=C(CCNS(=O)(=O)c1ccccc1)NCCSc1ccc(Br)cc1`, -2.33% (inactive).
As to `CCC(CC)NC(=O)/C=C/c1cccc([N+](=O)[O-])c1`, the Tm shift relative to glycine control is -1.15% (inactive).
Under `O=c1c2ccccc2nc2n1C(CSc1ccc(F)cc1)CN2` (configuration not stated) stands -3.8% (inactive).
Under `O=C(Nc1ccnc(-c2ccncc2)n1)c1cccs1` stands -0.64% (inactive); under `N#CC1(Nc2ccc(-c3ccc(Cl)cc3)cc2)CCCC1`, 20.4% (active).
The result for `COc1ccc(CCNC(=O)COC(=O)Cc2cc(OC)c(OC)c(OC)c2)cc1` reads -0.75% (inactive).

The record behind these values is PubChem BioAssay AID1259313 (Sanford-Burnham Center for Chemical Genomics, 2017).
